Experiment [1] can be described thus: Nuclear factor erythroid 2-related factor 2/antioxidant responsive element (Nrf2/ARE) small molecule agonists: qHTS cell viability counter screen in human keratinocytes (AID 1919968; active means well fitted curve in the direction sought with a large enough effect in the repeat runs; an effect the other way counts as inactive or inconclusive; further: nearly all actives have a fitted effect of over 55% in size). In a few lines: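 CellTiter-Fluor fluorescence, read 1 h after reagent, gave viability in the same wells as the ARE-luciferase assay. KeratinoSens cells (1,500/well) had 23 h compound exposure at 37 C/5% CO2 following 5 h plating.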

The nature of experiment [2]: Nuclear factor erythroid 2-related factor 2/antioxidant responsive element (Nrf2/ARE) small molecule agonists: luciferase reporter gene qHTS assay in human keratinocytes (AID 1919969). Further: nearly all actives have a fitted effect of over 35% in size. Further: potency means the concentration at half of the fitted maximal effect. A general note: In a reporter assay the amount or activity of a reporter protein is the signal.
Experiment [3] has as its target Gonadotropin-releasing hormone receptor (Homo sapiens) (UniProt P30968). Description: Human gonadotropin-releasing hormone receptor (GnRHR) small molecule agonists, calcium flux assay in GnRHR-HEK293 cells (AID 1920063). Further: nearly all actives have a fitted effect of over 35% in size. In outline: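 Agonist mode: compounds at 15 concentrations, in triplicate, went onto calcium dye-loaded GnRHR-HEK293 cells. Intracellular calcium was then followed as 480/540 nm fluorescence at 1 s intervals over 3 min.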
(Calcium flux is commonly read through the fluorescence of an indicator in the cells.)

Experiment [4] concerns the target KiSS-1 receptor (Homo sapiens) (UniProt Q969F8). Description: Human kisspeptin (KISS1R) small molecule agonists, calcium flux assay in KISS1R-HEK293 cells (AID 1920064; active means well fitted curve in the direction sought with a large enough effect in the repeat runs; an effect the other way counts as inactive or inconclusive). In a few lines: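 Agonist mode: intracellular calcium rise tracked at 1 s intervals over 3 min (480/540 nm) immediately after compound addition to dye-loaded KISS1R-HEK293 stable cells. Each compound tested at 15 concentrations in triplicate.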

A short description of experiment [5]: G protein-coupled receptor (GPCR) small molecule agonists, calcium flux assay: HEK293 wild type cell line counter screen (AID 1920065). In a few lines: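 Calcium flux counter screen: compound added in agonist mode at 15 concentrations in triplicate to dye-loaded parental HEK293 cells. Fluorescence (480/540) read kinetically for 3 min; ATP served as positive control.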

Experiment [6] is described as follows: p53 small molecule agonists, cell-based qHTS assay with human liver microsomes: qHTS cell viability counter screen (AID 1963579). Further: nearly all actives have a fitted effect of over 45% in size. In a few lines: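 Tox21 library compounds, delivered from DMSO stocks, were tested on p53RE-bla cells together with 0.5 mg/mL human liver microsomes and 0.5 mg/mL NADPH (final) over 16 h at 37 C; CellTiter-Glo luminescence served as the cytotoxicity measure.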
In general terms: qHTS replaces the single test concentration by a dilution series.

Experiment [7] is described as follows: p53 small molecule agonists, cell-based qHTS assay with rat liver microsomes: qHTS cell viability counter screen (AID 1963580). Further: nearly all actives have a fitted effect of over 45% in size. In a few lines: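 Rat liver microsome (0.5 mg/mL final) and NADPH (0.5 mg/mL final) co-incubation with compounds for 16 h at 37 C on HCT-116 p53RE-bla cells; cytotoxicity taken from intracellular ATP luminescence.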
Experiment [8] can be described thus: p53 small molecule agonists, cell-based qHTS assay: qHTS cell viability counter screen (AID 1963581). Further: nearly all actives have a fitted effect of over 45% in size. In a few lines: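 Counter screen read by CellTiter-Glo luminescence (ATP content, 30 min at room temperature), run in the same wells as the beta-lactamase reporter read. HCT-116 p53RE-bla cells saw compounds for 16 h at 37 C.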
In experiment [9] the target is 5-hydroxytryptamine receptor 2A (Homo sapiens) (UniProt P28223). Put plainly: 5-hydroxytryptamine receptor 2A (HTR2A) small molecule antagonists, cell-based qHTS assay (AID 1963586). Further: nearly all actives have a fitted effect of over 45% in size. In outline: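 CHO cells stably expressing human HTR2A were plated for 18 h at 37 C, then loaded with calcium dye for 1 h. Compounds were preincubated 5 min at room temperature before DOI (4 nM solution) was added. Kinetic fluorescence was read for 3 min.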
5-hydroxytryptamine receptor 2A (Homo sapiens), sequence (P28223 whole entry, looked up): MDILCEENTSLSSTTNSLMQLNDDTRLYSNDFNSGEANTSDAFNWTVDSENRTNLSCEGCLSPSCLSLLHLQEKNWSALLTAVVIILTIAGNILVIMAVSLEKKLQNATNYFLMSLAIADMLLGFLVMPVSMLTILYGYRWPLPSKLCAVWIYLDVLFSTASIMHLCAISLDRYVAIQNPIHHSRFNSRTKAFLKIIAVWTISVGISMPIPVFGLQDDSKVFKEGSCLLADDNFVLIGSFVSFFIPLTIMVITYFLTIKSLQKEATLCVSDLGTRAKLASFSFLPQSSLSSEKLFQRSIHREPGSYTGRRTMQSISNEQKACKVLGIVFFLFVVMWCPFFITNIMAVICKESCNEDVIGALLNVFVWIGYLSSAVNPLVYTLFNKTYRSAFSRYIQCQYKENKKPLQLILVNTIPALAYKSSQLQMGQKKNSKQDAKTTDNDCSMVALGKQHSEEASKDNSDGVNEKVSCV

Experiment [10] has as its target Muscarinic acetylcholine receptor M1 (Homo sapiens) (UniProt P11229). Description: Cholinergic receptor muscarinic 1 (CHRM1) small molecule antagonists, cell-based qHTS assay (AID 1963588). Further: nearly all actives have a fitted effect of over 40% in size. In a few lines:
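Compounds were tested at 15 concentrations in three independent runs. Dye-loaded CHRM1-CHO cells were exposed 5 min at room temperature before stimulation by acetylcholine added at 50nM. Intracellular calcium was read kinetically on FDSS for 3 min.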

Experiment [11] shares this target. Put plainly: Cholinergic receptor muscarinic 1 (CHRM1) small molecule agonists, cell-based qHTS assay (AID 1963589). Further: nearly all actives have a fitted effect of over 35% in size. In outline:
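Agonist-mode calcium-flux screen: compounds at 15 concentrations, three independent runs, were pin-transferred onto dye-loaded human CHRM1-CHO cells. Fluorescence was then recorded kinetically every second over minutes.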

Experiment [12] can be described thus: cAMP Responsive Elements (CRE) small molecule agonists, cell-based qHTS assay (AID 1963590). In a few lines:
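Agonist mode: compound added to CRE-bla HEK 293T cells (2,000/well, 18 h after plating) for 3 h at 37 C/5% CO2. Reporter activity detected via FRET beta-lactamase substrate, 2 h room-temperature loading.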

Experiment [13] in a line: cAMP Responsive Elements (CRE) small molecule antagonists, cell-based qHTS assay (AID 1963591; active means well fitted inhibition curve with a large enough effect in the signal ratio in the repeat runs, not every such curve was filed as active; the % refers to the signal ratio). In outline: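 Antagonist mode: compounds are added alongside the adenylyl cyclase activator NKH477 (0.25 uM final) to CRE-bla HEK293T cells for 3 h. LiveBLAzer FRET substrate, 2 h at room temperature, reports bla expression.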
Experiment [14] addresses Beta-2 adrenergic receptor (Homo sapiens) (UniProt P07550). Put plainly: Adrenergic beta2 receptor (ADRB2) small molecule antagonists, cell-based qHTS assay (AID 1963592). Further: series mostly up to about 92 µM; nearly all actives have a fitted effect of over 50% in size. In a few lines: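 Assay format: CHO-ADRB2 cells, 18-20hr seeding at 37C/5% CO2, then compound plus 1nM isoproterenol agonist mix for 0.5hr RT. Homogeneous time-resolved fluorescence cAMP detection after 1hr, expressed as 665/615 nm ratio.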

Experiment [15] shares this target. Description: Adrenergic beta2 receptor (ADRB2) small molecule agonists, cell-based qHTS assay (AID 1963593).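 Further: CHO cells stably overexpressing human ADRB2.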 In outline:
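CHO cells stably over-expressing ADRB2 were plated overnight at 37C, then dosed with compounds plus a stimulation mix containing 100uM IBMX and 25uM Ro-20-1724 for 0.5hr at room temperature. cAMP was measured by HTRF competition, 1hr.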

Experiment [16] deals with D(2) dopamine receptor (Homo sapiens) (UniProt P14416). Description: Dopamine D2 receptor (DRD2) small molecule agonists, cell-based qHTS assay (AID 1963594). Further: nearly all actives have a fitted effect of over 35% in size. In outline:
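cAMP accumulation in DRD2-HEK293 cells measured by HTRF after 1 h detection; compounds added 10 min before NKH477 (200nM […]) forskolin-analogue stimulation, 30 min at room temperature, with Ro20-1724 present at 0.1 mM final.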

The target is the same in experiment [17]. Description: Dopamine D2 receptor (DRD2) small molecule antagonists, cell-based qHTS assay (AID 1963595; active means well fitted inhibition curve with a large enough effect in the signal ratio in the repeat runs, with a control signal flat; the % refers to the signal ratio). In outline: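 HEK293 cells stably expressing DRD2 were preincubated with 0.1 mM Ro20-1724, then with compound for 10 min at room temperature. Cells were stimulated with 200 nM NKH477 plus 12 nM quinpirole for 30 min, and cAMP was read by HTRF.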
Experiment [18] deals with 5-hydroxytryptamine receptor 2A (Homo sapiens) (UniProt P28223). Put plainly: 5-hydroxytryptamine receptor 2A (HTR2A) small molecule agonists, cell-based qHTS assay (AID 1963587). Further: nearly all actives have a fitted effect of over 30% in size. In outline: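 Kinetic calcium-flux fluorescence (2 min, 1 sec intervals) after compound addition in agonist mode. HTR2A-CHO cells were cultured 18 h, then dye-loaded 1 h at 37 C.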

The structures appear in SMILES notation. A number with no mark means an inactive call. Records with an inconclusive call do not appear. The source made the active and inactive calls. Unless noted, the call rests on the fitted dose curve.

Experimental findings from PubChem BioAssay (Tox21) are described below.

Beta-2 adrenergic receptor (Homo sapiens), sequence (P07550 whole entry, looked up): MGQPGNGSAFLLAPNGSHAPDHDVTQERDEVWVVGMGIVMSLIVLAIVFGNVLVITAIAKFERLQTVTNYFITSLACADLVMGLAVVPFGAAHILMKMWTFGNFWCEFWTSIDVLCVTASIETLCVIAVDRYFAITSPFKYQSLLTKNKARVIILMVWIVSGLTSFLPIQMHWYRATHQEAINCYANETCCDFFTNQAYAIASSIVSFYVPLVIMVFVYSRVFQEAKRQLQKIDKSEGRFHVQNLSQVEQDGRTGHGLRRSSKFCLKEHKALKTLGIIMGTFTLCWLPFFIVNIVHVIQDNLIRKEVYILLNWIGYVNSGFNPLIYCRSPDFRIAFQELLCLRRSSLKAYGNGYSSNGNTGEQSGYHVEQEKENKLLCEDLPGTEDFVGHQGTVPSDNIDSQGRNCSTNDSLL
D(2) dopamine receptor (Homo sapiens), sequence (P14416 whole entry, looked up): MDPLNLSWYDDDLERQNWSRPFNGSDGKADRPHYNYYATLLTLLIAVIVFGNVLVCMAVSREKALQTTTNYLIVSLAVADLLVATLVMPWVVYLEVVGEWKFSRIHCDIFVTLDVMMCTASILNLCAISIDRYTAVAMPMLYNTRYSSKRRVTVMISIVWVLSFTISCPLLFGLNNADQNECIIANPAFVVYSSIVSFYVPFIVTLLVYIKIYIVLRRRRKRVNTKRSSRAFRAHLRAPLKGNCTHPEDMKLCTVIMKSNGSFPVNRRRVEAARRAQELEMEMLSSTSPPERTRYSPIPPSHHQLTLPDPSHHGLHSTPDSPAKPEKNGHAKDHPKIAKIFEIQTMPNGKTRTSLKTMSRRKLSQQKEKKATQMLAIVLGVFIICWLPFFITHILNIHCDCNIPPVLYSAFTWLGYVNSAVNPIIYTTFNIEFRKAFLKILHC
Gonadotropin-releasing hormone receptor (Homo sapiens), sequence (P30968 whole entry, looked up): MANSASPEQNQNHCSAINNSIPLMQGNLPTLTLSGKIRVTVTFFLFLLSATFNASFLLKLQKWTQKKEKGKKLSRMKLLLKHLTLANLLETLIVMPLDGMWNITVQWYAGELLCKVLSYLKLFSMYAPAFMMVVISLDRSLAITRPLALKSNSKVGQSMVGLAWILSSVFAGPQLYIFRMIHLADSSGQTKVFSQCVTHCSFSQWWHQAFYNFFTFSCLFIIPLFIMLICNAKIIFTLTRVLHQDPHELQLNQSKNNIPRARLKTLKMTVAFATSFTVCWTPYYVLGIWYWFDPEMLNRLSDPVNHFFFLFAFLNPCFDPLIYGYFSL
Muscarinic acetylcholine receptor M1 (Homo sapiens), sequence (P11229 whole entry, looked up): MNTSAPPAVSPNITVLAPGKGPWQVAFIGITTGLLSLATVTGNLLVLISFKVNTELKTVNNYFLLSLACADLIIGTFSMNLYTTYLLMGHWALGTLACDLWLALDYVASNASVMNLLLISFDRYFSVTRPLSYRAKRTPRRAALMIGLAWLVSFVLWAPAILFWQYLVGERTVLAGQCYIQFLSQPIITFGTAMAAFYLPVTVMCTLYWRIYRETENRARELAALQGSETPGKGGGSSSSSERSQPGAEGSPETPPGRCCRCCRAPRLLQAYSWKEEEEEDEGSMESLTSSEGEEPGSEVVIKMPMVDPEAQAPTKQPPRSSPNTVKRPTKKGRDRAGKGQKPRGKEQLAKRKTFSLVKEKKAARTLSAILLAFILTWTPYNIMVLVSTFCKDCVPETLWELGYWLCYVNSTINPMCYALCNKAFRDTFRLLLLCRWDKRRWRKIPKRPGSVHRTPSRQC
KiSS-1 receptor (Homo sapiens), sequence (Q969F8 whole entry, looked up): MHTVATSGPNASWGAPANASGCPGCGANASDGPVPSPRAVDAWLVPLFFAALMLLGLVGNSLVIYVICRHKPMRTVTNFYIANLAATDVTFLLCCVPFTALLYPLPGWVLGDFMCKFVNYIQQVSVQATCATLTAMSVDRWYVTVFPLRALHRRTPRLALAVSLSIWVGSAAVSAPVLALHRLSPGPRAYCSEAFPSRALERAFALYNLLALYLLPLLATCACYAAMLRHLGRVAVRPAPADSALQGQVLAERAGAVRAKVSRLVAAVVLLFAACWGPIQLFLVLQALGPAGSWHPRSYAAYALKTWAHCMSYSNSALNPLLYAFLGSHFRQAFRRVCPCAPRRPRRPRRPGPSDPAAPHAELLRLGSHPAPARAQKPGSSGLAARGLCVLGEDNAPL

With `CC1(C)CCC[C@]2(C)[C@H]3CCO[C@]3(C)CC[C@@H]12`, the Potency result in [1], in [2], in [3], in experiment [4], in [5] and in experiment [6] was “inactive” throughout. In addition, the Potency result in experiment [7], in [8], in experiment [9], in experiment [10], in experiment [11] and in experiment [12] was “inactive” each time. Besides, the Potency entry in [13], in [14], in [15], in experiment [16] and in experiment [17] was “inactive” throughout.

Turning to `O=C(O)c1nc(Cl)c(Cl)c(Cl)c1Cl`, the Potency result in [1], in experiment [3], in [4], in experiment [5], in experiment [6] and in [7] was “inactive” throughout. Besides, the Potency entry in experiment [8], in experiment [9], in experiment [18], in experiment [11], in experiment [14] and in [16] was “inactive” throughout. For the same molecule, in experiment [17], the Potency entry was “inactive”. Further, the Potency in experiment [2] was 30.6 µM (active).

Consider `CC(=O)SCc1ccco1`, for which the Potency result in experiment [1], in [2], in experiment [3], in [4], in experiment [5] and in [6] was “inactive” in each case. The Potency result in experiment [7], in experiment [8], in experiment [9], in experiment [11], in experiment [12] and in experiment [13] was “inactive” throughout. In addition, the Potency result in experiment [14], in [16] and in experiment [17] was “inactive” in each case.

`O=C(O)c1ccc2cc(C(=O)O)ccc2c1`: the Potency result in experiment [1], in [2], in experiment [3], in experiment [4], in [5] and in experiment [6] was “inactive” in each case. Besides, the Potency result in experiment [7], in [8], in experiment [18], in experiment [10], in experiment [11] and in experiment [12] was “inactive” in each case. Further, the Potency result in experiment [14], in experiment [16] and in experiment [17] was “inactive” in each case.

With `NC(N)=NS(=O)(=O)c1ccc(N)cc1`, the Potency result in experiment [1], in experiment [2], in experiment [3], in experiment [4], in experiment [5] and in [6] was “inactive” each time. The Potency entry in experiment [7], in experiment [8], in experiment [18], in experiment [10], in experiment [11] and in [13] was “inactive” throughout. The Potency result in experiment [14] and in experiment [16] was “inactive” each time.

Consider `Oc1ccccc1F`, for which the Potency entry in [1], in experiment [2], in experiment [3], in [4], in experiment [5] and in experiment [6] was “inactive” in each case. For the same molecule, the Potency entry in experiment [7], in experiment [8], in [9], in [10], in experiment [11] and in experiment [12] was “inactive” each time. Moreover, the Potency entry in experiment [13], in [14], in experiment [16] and in [17] was “inactive” throughout.

As for `CC(O)CC(C)O` (stereo unspecified), the Potency entry in experiment [1], in [2], in experiment [3], in [4], in experiment [5] and in [6] was “inactive” in each case. Moreover, the Potency entry in experiment [7], in experiment [8], in experiment [9], in experiment [10], in [12] and in experiment [13] was “inactive” each time. In addition, the Potency entry in experiment [14], in experiment [15], in [16] and in [17] was “inactive” in each case.

Turning to `CC(=O)OCC(=O)[C@@]1(O)[C@H](C)C[C@H]2[C@@H]3CCC4=CC(=O)C=C[C@]4(C)[C@@]3(F)[C@@H](O)C[C@@]21C`, the Potency result in experiment [1], in [2], in [3], in [4], in [5] and in [6] was “inactive” each time. Moreover, the Potency entry in [7], in experiment [8], in experiment [9], in [10], in experiment [11] and in experiment [14] was “inactive” in each case. Besides, the Potency entry in [16] and in [17] was “inactive” in each case.
